ALR H2O2 inh: inhibitors of human ALR sulfhydryl oxidase, primary screen, biochemical, H2O2 detection, HRP-luminol luminescence, single point; FAD-linked sulfhydryl oxidase ALR (Homo sapiens), P55789; purified ALR, DTT oxidation; inhibition, % (test concentration not listed); actives 3.8% (n = 290,000); AID 485317, 2010;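 active = mean replicate inhibition above about 79%, with every replicate also reaching it, limit read from the data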
PfM18AAP inh: PfM18AAP inhibitors, malaria aminopeptidase, primary screen, biochemical, QFRET, recombinant enzyme | inhibition, % at 7.35 µM | H-Glu-NHMec fluorogenic cleavage | M18 aspartyl aminopeptidase (Plasmodium falciparum 3D7) | actives 1.2% (n = 290,000);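 active = inhibition above the campaign mean inhibition over all tested compounds plus 3 SD, cut at about 28% in these data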
APOBEC3A inh: APOBEC3A ssDNA deaminase inhibitors, primary screen, selectivity assay for APOBEC3G inhibitor project, biochemical, FAM/TAMRA oligo cleavage fluorescence; inhibition, % at 20 µM; DNA dC->dU-editing enzyme APOBEC-3A (Homo sapiens), P31941; recombinant A3A, FAM/TAMRA ssDNA deamination fluorescence; actives 0.41% (n = 330,000);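 active = at least 40% inhibition at 20 µM here, with at most 30% in a related deaminase screen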
NRP1-CendR mod: modulators of CendR peptide binding to NRP-1, primary screen, biochemical, fluorescence polarization, uHTS; Neuropilin-1 (Homo sapiens), O14786; FAM-RPARPAR peptide binding to NRP-1; inhibition, % at 25 µM; actives 0.85% (n = 360,000);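 active = inhibition or corrected inhibition above about 18%, plus a signal ratio from 0.5 to 1.5, limit read from the data, passing the limit was not always enough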
Yeast superoxide: reduction of superoxide in aged yeast, primary screen, HTS | S. cerevisiae aged cells, superoxide DHE fluorescence; active compounds read low | superoxide response (% of plate mean), % at 10 µM | actives 0.18% (n = 330,000);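 active = superoxide response under a set limit, about three screen SD below normal, cut at about 65% in these data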;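 also: yeast aged for seven days with compound at 30 °C before DHE staining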
APOBEC3G inh: APOBEC3G DNA deaminase inhibitors, primary screen, biochemical, fluorescence, single-stranded DNA substrate, uHTS; inhibition, % at 20 µM; recombinant A3G, ssDNA deamination FAM/TAMRA fluorescence; actives 0.28% (n = 330,000); DNA dC->dU-editing enzyme APOBEC-3G (Homo sapiens), Q9HC16;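 active = inhibition of at least 40% at 20 µM, with no more than 30% in the related APOBEC3A deaminase screen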
Target sequence (Q9HC16 whole entry, looked up): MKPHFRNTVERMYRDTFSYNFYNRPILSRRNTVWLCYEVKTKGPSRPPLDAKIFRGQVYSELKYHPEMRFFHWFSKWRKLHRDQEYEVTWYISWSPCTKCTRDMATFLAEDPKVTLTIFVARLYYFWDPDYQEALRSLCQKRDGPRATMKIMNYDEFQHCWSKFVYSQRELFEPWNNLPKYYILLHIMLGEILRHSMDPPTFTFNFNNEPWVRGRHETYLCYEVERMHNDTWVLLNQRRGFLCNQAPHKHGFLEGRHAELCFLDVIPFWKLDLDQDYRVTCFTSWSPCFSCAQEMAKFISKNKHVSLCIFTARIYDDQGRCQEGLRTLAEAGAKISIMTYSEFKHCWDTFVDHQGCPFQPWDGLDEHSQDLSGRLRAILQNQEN
Hits are given with their value; n = inactive; x = no result shown. Hits are enriched below; roughly 5.2% of the tested compounds scored in any of these assays.

SMILES	ALR H2O2 inh	PfM18AAP inh	APOBEC3A inh	NRP1-CendR mod	Yeast superoxide	APOBEC3G inh
O=C(O)CCCc1ccc(N(CCCl)CCCl)cc1	99	n	n	n	n	n
O=C1NC(c2cccnc2)Nc2sc3c(c21)CCCC3 (stereo unspecified)	x	31	n	n	n	n
CC(NCc1cccc(Cl)c1Cl)C(O)c1ccccc1 (stereo unspecified)	n	n	n	n	n	n
CC1(C(=O)O)CCCC2(C)c3cc(O)ccc3CCC12 (stereo unspecified)	n	x	n	34	n	n
N#C/C(N)=C(/N)C#N	98	x	n	n	n	n
Cc1cc(C)n2nc(SC(C)C(=O)N3CCC4(CC3)OCCO4)nc2n1 (stereo unspecified)	n	n	n	n	n	n
C[n+]1c(-c2ccccc2)c2cc(N)ccc2c2ccc(N)cc21	99	34	n	56	n	n
CCN1CCN(C(=O)COc2ccc(S(=O)(=O)N3CCOCC3)cc2Cl)CC1	n	n	n	n	n	n
COc1ccc(-n2c(O)c(/C=C3\C=Nc4ccc(Br)cc43)c(=O)[nH]c2=O)c(OC)c1	97	n	n	n	n	n
N[C@@H](Cc1ccc(N(CCCl)CCCl)cc1)C(=O)O	n	x	n	n	n	n
CCN1CCN(S(=O)(=O)c2ccc(Cl)nc2)CC1	n	n	n	28	n	n
Cc1cccc(C)c1-n1nnnc1C(c1ccnc2ccccc12)N1CCC2(CC1)C(=O)NCN2c1ccccc1 (stereo unspecified)	x	x	x	n	x	x
Cc1nc2ccccc2c(=O)n1-c1ccc(Cl)cc1[N+](=O)[O-]	n	n	n	n	n	n
Cc1cc(/C=C2\C(=O)NC(=O)N(c3ccccc3F)C2=O)c(C)n1-c1cc(C(=O)O)cc(C(=O)O)c1	n	30	n	n	n	n
CC(C)(C)n1cc(C(=O)c2ccccc2)cc1-c1ccccc1	n	n	n	21	n	n
COC(=O)Cn1cc(/C=C2\C(=O)NC(=O)N(c3ccccc3)C2=O)c2ccccc21	n	n	n	n	n	n
COC(=O)C1=C(c2ccc(F)cc2F)C[C@@H]2CC[C@H]1N2C(=O)N1CCCCC1	n	x	n	22	n	n
NS(=O)(=O)c1ccc(-c2ccc(C=C3C(=O)NC(=O)NC3=O)o2)cc1	98	n	n	n	n	n
CCc1ccc(N2C(=O)CC(=O)NC2=O)cc1	n	n	n	n	n	n
COC(=O)C1=C(c2ccc(F)cc2F)C[C@@H]2CC[C@H]1N2C(=O)N1CCCC1	n	x	n	28	n	n
CNS(=O)(=O)c1ccc(-c2ccc(C=C3C(=O)NC(=O)NC3=O)o2)cc1	88	n	n	n	n	n
CCN(CC)CCN=Cc1c(O)n(Cc2ccco2)c(=O)[nH]c1=O	n	n	n	n	n	n
CCN(CCNc1ccc([N+](=O)[O-])c2cccnc12)S(=O)(=O)c1ccc(Cl)cc1	n	n	n	n	n	n
CC(C)(C)n1nnnc1C(c1ccnc2ccccc12)N1CCC2(CC1)C(=O)NCN2c1ccccc1 (stereo unspecified)	x	x	x	36	x	x
COCCNC(=O)Cn1cc(C=C2C(=O)NC(=O)NC2=O)c2ccccc21	n	31	n	n	n	n
Cc1ccccc1C(O)(Cc1ccccc1)C1CN2CCC1CC2 (stereo unspecified)	n	n	n	n	n	n
COc1ccc(-n2c(O)c(/C=C3\C=Nc4ccc(Br)cc43)c(=O)[nH]c2=O)cc1	n	n	n	n	n	n
CN(C)C(CNC(=O)Cc1c(Cl)cccc1Cl)c1ccccc1 (stereo unspecified)	n	n	n	26	n	n
CN1/C(=C\C=C2C(=O)NC(=S)NC2=O)C(C)(C)c2ccccc21	x	n	n	n	x	n
CC1(C)OC(c2ccccc2)=C/C(=C/C=C2C(=O)NC(=S)NC2=O)O1	88	n	n	x	n	n

High-throughput results: PubChem, several laboratories
